Source: PubChem BioAssay
This is a sample that favours compounds with a hit; in the whole collection about 21% have one here.
TDP1 cell noCPT – qHTS for Inhibitors of human tyrosyl-DNA phosphodiesterase 1 (TDP1): qHTS in cells in absence of CPT; DT40 Tdp1-/- hTDP1 cells, no CPT, ATP luminescence, 48 h; Potency, µM (top dose mostly 46.2 µM), for inactives: at the highest dose activity change, negative = growth inhibition, usual class: inhibitors; 420,000 compounds, 15% hits; AID 686978, 2013; note: potency is the fitted concentration of half-maximal effect; % is set by controls: 0 for no effect and ±100 for the full control effect; nearly all actives have a fitted effect of over 55% in size
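Readout: luminescence from CellTiter-Glo after 30 min in the dark at RT. Cells: DT40 Tdp1-/- with stable hTDP1, 400/well. Exposure: compounds alone, ≥48 hr, 37 °C.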
ClpP mod – qHTS Assay for Activators of ClpP; ATP-dependent Clp protease proteolytic subunit (Bacillus subtilis (strain 168)), P80244; purified B. subtilis ClpP, FRET peptide cleavage, 20 min; Potency, µM (doses to about 57.5 µM), without a hit: top-dose activity change, negative = active; 340,000 compounds, 1.9% hits; active = well fitted falling curve with a large enough effect; inconclusive = small, poorly fitted or top-dose-only effect; inactive = no such curve, though single readings can be large or run the other way; note: potency is the fitted concentration of half-maximal effect; the source files actives as falling curves though it sought activators and does not explain the sign; nearly all actives have a fitted effect of over 65% in size
Target sequence (P80244 whole entry, looked up): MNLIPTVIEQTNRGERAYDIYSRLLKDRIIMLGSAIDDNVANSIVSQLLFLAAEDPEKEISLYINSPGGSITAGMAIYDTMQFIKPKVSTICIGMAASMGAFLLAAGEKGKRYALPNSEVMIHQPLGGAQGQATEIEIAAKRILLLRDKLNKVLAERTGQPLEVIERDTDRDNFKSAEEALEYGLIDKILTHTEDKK
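ClpP 10 microg/mL final, pH 8 Tris/KCl buffer with BSA, glycerol, Tween-20; compound pinned in; FRET-FV substrate; RT 20 min; Ex320/Em430; ΔFRET vs ADEP 5.8 microM, DMSO, no enzyme.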
DT40 TDP1 CPT – growth inhibition of DT40 Tdp1-/-;hTDP1 cells with camptothecin (screen for TDP1 inhibitors) | chicken DT40 Tdp1-/-;hTDP1 cells + 20 nM CPT, ATP luminescence, 48 h | Potency, µM (series often up to 46.2 µM), for the others: at the top dose activity change, negative = growth inhibition, hits mostly inhibitors | 420,000 compounds, 12% hits; note: potency is the fitted concentration of half-maximal effect; % is set by controls: 0 for no effect and ±100 for the full control effect; nearly all actives have a fitted effect of over 55% in size
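Chicken DT40 Tdp1-/- cells complemented with human TDP1, 400 cells/well, exposed to compounds plus 20 nM camptothecin for at least 48 h at 37 C; viability read as ATP content by CellTiter-Glo luminescence.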
D3 antag – D3 dopamine receptor (human) antagonism | D3R cells, DiscoveRx beta-arrestin luminescence, antagonist mode; hits give low values | max response, negative = inhibition, % | 360,000 compounds, 2.5% hits; in the data active = max response below about -50%; inconclusive = no clear call, values can overlap the other calls; note: % is set by controls: 0 for no effect and ±100 for the full control effect
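Cells plated overnight at 1500 cells/well, then exposed to library compounds with dopamine controls for 90 minutes at 37 degrees C. DiscoveRx reagent added for 30–60 minutes at room temperature; luminescence read, quantitative HTS format.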
D3 ag – D3 dopamine receptor (human) agonism | P35462 | D3R DiscoveRx beta-arrestin cells, luminescence, 90 min | max activation, % | 410,000 compounds, 0.58% hits | AID 652048; in the data active = max activation above about 30%; note: 0% is about no effect
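Agonist-mode cell screen: cells plated at 1500/well and incubated overnight at 37 °C, then exposed to library compounds for 90 min at 37 °C. Detection reagent was added for 30–60 min at room temperature, and luminescence was read.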
IL1B secr inh – blocks inflammasome-driven IL-1 beta release. activity change, % at 57.5 µM. THP-1 LPS/ATP IL-1B secretion, AlphaLISA, 16 h; hits give low values. 360,000 compounds, 4.7% hits; in the data active = activity change below about -50%; inconclusive = mostly about -30% to -49%; note: % is set by controls: 0 for no effect and ±100 for the full control effect
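Secreted IL-1B measured by AlphaLISA bead assay after 16 h compound exposure of THP-1 cells; compounds (final up to 57.5 uM) added 1 h before LPS (250 ng/mL) and ATP (1.25 mM) stimulation; lower signal means less secretion.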
Active calls of the source: *; ? = inconclusive; nt = not tested or not shown. Unless noted, calls come from the whole dose curve; as a rule, active = well fitted inhibition curve with a large enough effect; inconclusive = small, poorly fitted or top-dose-only effect; inactive = flat fitted curve, though single readings scatter.

SMILES	TDP1 cell noCPT	ClpP mod	DT40 TDP1 CPT	D3 antag	D3 ag	IL1B secr inh
CCOC(=O)c1cnc(SC)nc1Oc1cccc(NS(=O)(=O)c2ccc(C)cc2)c1	16µM*	1%	?	22	9	16
COc1cc(NC(=O)CN2C(=O)COc3ccc(S(=O)(=O)NC4CCCC4)cc32)cc(OC)c1	-19%	1%	-2%	nt	-11	nt
Cc1ccc(-n2nc(C)c3c(C)c(CCC(=O)O)c(C)nc32)cc1C	10%	4%	-10%	23	27	104
CC(=O)Nc1ccccc1	2%	-1%	-8%	31	16	-8
O=C(N/N=C/c1ccccn1)c1cc(-c2ccccc2Cl)n[nH]1	18µM*	0%	?	-2	-11	-2
CCN(C(=O)CSc1nc2cc(C(=O)O)ccc2c(=O)n1-c1ccccc1F)C1CCS(=O)(=O)C1 (stereo not drawn)	6%	-18%	-13%	-24	-8	6
CCOC(=O)N1CCN(C(=O)C[C@@H]2C[C@@]3(C(=O)OCC)CCC=C3N(CCC3=CCCCC3)C2=O)CC1	?	0%	?	-3	-4	0
Cc1nc2cc(NC(=O)CS(=O)(=O)c3ccc(F)cc3)ccc2s1	?	1%	?	-8	-15	-14
COc1ccc(NC(=O)N(C)C[C@@H]2OCc3ccccc3-c3c(n(C)c4ccccc34)C(=O)N([C@H](C)CO)C[C@H]2C)c(OC)c1	?	-16%	15µM*	-4	-10	?
COC(=O)c1ccc(NC(=O)CN2CCN(S(=O)(=O)c3cc(Cl)ccc3OC)CC2)cc1	16µM*	0%	?	3	10	17
COc1ccccc1C1CC(=O)NC(C)=C1C(=O)OC(C)C (stereo not drawn)	13µM*	nt	?	7	6	15
COc1ccc(CNC(=O)c2sc(=O)n(Cc3ccc(-c4ccccc4)cc3)c2C)cc1OC	12µM*	-6%	12µM*	93	21	-13
CCOCc1c(C(=O)OCC(=O)/C(C#N)=C(\C)N)oc2ccccc12	-21%	nt	11%	12	5	32
CCCCCNCc1ccc(Cl)cc1	-13%	nt	17%	-9	2	6
CCOc1cc(/C=C2/C(=O)ON=C2C)ccc1OCc1ccccc1	?	nt	-4%	-15	12	-20
Cc1cccc(N2CCN(C(=O)c3cnn(-c4ccc(F)cc4F)c3C3CCN(C(=O)OC(C)(C)C)CC3)CC2)c1C	21µM*	2%	21µM*	nt	-10	nt
O=C(Nc1cc(-c2ccccc2)[nH]n1)c1ccccc1	?	nt	-3%	0	6	-54*
O=C(c1cc(C(=O)N2CCOCC2)c2nc3ccccc3n2c1)c1cc(Cl)cc(Cl)c1O	-14%	12%	-16%	-6	-2	17
N#CCc1ccc(NC(=O)c2ccc(CN3CCc4ccccc4C3)cc2)cc1	-30%	17%	?	-53*	-20	45
CCC(=O)c1ccc(N2CCCCCC2)c(F)c1	?	-6%	-26%	15	5	-1
CCN(CC)C(=O)c1nc[nH]c1C(=O)O[C@@H](C)c1ccccc1	2%	1%	-35%	-12	2	12
COc1ccc(/C=N/n2c(N)nc(-c3ccccc3)c2-c2ccccc2)cc1	16µM*	-2%	26µM*	-2	-3	?
O=c1oc2ccccc2c(Nc2cc3ccccc3cc2O)c1[N+](=O)[O-]	5.8µM*	nt	5.8µM*	-7	-1	55
